The subject of this assay is Vero E6 infected with SARS-CoV-2. The experiment in a line: SARS-CoV-2 infection rate relative to infected DMSO; higher = more infection, active = 60 or less. Particulars: 24 h.
For the compound `c1ccc2[nH]c(-c3cscn3)nc2c1` [tiabendazole] (10 µM), the SARS-CoV-2 infection rate was 111% (inactive).

Turning to `CCC[C@H](N[C@@H](C)C(=O)N1[C@H](C(=O)O)C[C@@H]2CCCC[C@@H]21)C(=O)OCC` [perindopril] (10 µM), the SARS-CoV-2 infection rate is 95% (inactive).

`O=C(O)CCCC[C@@H]1SC[C@@H]2NC(=O)N[C@@H]21` [biotin] (10 µM): the SARS-CoV-2 infection rate is 108% (inactive).

Turning to `N[C@@H](CSS(=O)(=O)O)C(=O)O` [S-sulfo-L-cysteine] (10 µM), the SARS-CoV-2 infection rate was 90% (inactive).

Take `Nc1nc(OCC2CCCCC2)c2nc[nH]c2n1` (10 µM): the SARS-CoV-2 infection rate was 90.5% (inactive).

As to `O=C(O)c1cccnc1Nc1cccc(C(F)(F)F)c1` [niflumic-acid] (10 µM), the SARS-CoV-2 infection rate was 104% (inactive).

Regarding `CCOC(=O)c1ccc(OC(=O)CCCCCNC(=N)N)cc1` [gabexate] (10 µM), the SARS-CoV-2 infection rate is 102% (inactive).

For `O=C1O[C@H]([C@@H](O)CO)C([O-])=C1O.[Na+]` [sodium-ascorbate] (10 µM), the SARS-CoV-2 infection rate is 95.5% (inactive).

`Nc1[nH]cnc2ncnc1-2` [adenine] (10 µM): the SARS-CoV-2 infection rate is 102% (inactive).

Turning to `Cc1cc(C)cc(C(=O)O[C@H]2C[C@H]3CC[C@@H](C2)N3C)c1` [tropanyl-3,5-dimethylbenzoate] (10 µM), the SARS-CoV-2 infection rate is 90% (inactive).

On to `Cc1[nH]c(/C=C2\C(=O)Nc3ccc(S(=O)(=O)N(C)c4cccc(Cl)c4)cc32)c(C)c1C(=O)N1CCN(C)CC1` (10 µM), for which the SARS-CoV-2 infection rate is 104% (inactive).

For the compound `NCCCC(O)(P(=O)(O)O)P(=O)(O)O` [alendronate] (10 µM), the SARS-CoV-2 infection rate was 110% (inactive).

The record behind these values is the supplement of paper PMC13380429.
